Laboratory results from the supplement of paper PMC11006884.
The full data set covers some 6,500 targets. This sample favours those with a hit. About 2% of all pairs of compound and target were hits.

compound: COC(=O)C#Cc1ccccc1 [methyl 3-phenylpropiolate]; assay: log2 ratio of iodoacetamide-alkyne labeling of the cysteine site, DMSO over compound (competition); higher = stronger covalent engagement of the cysteine by the compound, active = 1 or more; conditions: 500 µM; treatment time 1 h; system: HEK293T cell lysate
How it was run: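 Three replicates, each with duplicate channels, were prepared from HEK293T lysate (2 mg/mL) treated with vehicle or electrophile at 500 µM for 1 h at ambient temperature. Iodoacetamide alkyne was then applied for 1 h, and samples were clicked to sCIP-TMT reagents, pooled, trypsin-digested overnight at 37 °C, enriched on streptavidin, acid-eluted and analysed on Orbitrap Eclipse LC-MS/MS with FAIMS, with FragPipe quantification. The log2 competition ratio per cysteine is the mean control-channel divided by the mean compound-channel reporter intensity. Cysteines quantified in only one replicate were left out.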

Sequence of UniProt P57740 (P57740 whole entry): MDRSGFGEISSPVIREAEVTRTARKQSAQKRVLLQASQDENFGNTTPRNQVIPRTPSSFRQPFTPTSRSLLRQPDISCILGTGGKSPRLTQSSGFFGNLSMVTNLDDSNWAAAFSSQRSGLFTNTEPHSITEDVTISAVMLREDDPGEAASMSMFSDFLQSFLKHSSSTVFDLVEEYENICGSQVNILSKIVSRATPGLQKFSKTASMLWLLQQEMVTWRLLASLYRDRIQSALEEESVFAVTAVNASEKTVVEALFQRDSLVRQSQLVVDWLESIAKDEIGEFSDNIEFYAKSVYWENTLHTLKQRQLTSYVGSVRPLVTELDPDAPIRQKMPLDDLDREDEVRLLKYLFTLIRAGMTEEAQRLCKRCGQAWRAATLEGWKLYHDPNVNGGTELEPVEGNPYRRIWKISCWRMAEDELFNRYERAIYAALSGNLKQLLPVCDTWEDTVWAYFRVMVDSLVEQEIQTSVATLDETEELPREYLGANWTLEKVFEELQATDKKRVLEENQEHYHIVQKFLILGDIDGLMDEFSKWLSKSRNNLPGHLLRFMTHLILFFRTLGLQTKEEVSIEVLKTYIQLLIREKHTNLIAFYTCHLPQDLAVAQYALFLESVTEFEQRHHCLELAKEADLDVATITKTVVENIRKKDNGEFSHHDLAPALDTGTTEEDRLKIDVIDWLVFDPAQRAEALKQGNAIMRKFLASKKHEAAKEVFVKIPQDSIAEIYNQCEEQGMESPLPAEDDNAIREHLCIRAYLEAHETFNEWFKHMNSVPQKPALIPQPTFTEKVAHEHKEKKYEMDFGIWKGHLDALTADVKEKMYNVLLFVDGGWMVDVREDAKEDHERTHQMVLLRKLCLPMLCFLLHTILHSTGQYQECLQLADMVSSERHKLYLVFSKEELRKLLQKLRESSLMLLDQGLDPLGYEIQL
Sequence of UniProt Q13642 (Q13642 whole entry, looked up): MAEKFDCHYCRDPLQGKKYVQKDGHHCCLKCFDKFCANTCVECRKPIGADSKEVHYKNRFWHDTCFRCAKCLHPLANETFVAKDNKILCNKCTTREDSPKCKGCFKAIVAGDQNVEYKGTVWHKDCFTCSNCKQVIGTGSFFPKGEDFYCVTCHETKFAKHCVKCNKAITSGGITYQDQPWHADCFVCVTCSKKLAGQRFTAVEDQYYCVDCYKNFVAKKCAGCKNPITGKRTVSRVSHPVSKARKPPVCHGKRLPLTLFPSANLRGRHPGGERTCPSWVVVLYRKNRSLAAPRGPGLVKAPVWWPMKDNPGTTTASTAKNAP
Sequence of UniProt Q12788 (Q12788 whole entry, looked up): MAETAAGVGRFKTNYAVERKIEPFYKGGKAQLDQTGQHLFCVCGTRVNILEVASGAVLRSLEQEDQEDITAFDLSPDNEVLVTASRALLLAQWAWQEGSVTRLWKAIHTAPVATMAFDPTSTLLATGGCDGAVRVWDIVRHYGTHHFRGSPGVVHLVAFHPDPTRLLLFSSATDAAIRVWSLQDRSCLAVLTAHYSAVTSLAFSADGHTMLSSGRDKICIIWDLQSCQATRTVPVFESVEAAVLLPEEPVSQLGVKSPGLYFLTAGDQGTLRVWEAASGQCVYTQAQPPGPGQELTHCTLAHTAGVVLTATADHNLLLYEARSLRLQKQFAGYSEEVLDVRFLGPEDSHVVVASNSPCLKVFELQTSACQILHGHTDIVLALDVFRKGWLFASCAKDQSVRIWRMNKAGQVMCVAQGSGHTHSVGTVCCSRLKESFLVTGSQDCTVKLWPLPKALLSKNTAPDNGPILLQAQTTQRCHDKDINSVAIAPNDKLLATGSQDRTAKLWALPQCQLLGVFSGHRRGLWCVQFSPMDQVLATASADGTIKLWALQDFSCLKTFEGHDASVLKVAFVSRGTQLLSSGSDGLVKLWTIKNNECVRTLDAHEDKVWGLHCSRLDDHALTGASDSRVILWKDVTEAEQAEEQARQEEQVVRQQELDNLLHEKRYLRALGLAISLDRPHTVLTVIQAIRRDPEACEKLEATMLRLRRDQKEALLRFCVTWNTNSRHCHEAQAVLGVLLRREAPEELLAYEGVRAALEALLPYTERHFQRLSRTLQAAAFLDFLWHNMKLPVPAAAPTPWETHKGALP
Sequence of UniProt Q5JRA6 (Q5JRA6 whole entry, looked up): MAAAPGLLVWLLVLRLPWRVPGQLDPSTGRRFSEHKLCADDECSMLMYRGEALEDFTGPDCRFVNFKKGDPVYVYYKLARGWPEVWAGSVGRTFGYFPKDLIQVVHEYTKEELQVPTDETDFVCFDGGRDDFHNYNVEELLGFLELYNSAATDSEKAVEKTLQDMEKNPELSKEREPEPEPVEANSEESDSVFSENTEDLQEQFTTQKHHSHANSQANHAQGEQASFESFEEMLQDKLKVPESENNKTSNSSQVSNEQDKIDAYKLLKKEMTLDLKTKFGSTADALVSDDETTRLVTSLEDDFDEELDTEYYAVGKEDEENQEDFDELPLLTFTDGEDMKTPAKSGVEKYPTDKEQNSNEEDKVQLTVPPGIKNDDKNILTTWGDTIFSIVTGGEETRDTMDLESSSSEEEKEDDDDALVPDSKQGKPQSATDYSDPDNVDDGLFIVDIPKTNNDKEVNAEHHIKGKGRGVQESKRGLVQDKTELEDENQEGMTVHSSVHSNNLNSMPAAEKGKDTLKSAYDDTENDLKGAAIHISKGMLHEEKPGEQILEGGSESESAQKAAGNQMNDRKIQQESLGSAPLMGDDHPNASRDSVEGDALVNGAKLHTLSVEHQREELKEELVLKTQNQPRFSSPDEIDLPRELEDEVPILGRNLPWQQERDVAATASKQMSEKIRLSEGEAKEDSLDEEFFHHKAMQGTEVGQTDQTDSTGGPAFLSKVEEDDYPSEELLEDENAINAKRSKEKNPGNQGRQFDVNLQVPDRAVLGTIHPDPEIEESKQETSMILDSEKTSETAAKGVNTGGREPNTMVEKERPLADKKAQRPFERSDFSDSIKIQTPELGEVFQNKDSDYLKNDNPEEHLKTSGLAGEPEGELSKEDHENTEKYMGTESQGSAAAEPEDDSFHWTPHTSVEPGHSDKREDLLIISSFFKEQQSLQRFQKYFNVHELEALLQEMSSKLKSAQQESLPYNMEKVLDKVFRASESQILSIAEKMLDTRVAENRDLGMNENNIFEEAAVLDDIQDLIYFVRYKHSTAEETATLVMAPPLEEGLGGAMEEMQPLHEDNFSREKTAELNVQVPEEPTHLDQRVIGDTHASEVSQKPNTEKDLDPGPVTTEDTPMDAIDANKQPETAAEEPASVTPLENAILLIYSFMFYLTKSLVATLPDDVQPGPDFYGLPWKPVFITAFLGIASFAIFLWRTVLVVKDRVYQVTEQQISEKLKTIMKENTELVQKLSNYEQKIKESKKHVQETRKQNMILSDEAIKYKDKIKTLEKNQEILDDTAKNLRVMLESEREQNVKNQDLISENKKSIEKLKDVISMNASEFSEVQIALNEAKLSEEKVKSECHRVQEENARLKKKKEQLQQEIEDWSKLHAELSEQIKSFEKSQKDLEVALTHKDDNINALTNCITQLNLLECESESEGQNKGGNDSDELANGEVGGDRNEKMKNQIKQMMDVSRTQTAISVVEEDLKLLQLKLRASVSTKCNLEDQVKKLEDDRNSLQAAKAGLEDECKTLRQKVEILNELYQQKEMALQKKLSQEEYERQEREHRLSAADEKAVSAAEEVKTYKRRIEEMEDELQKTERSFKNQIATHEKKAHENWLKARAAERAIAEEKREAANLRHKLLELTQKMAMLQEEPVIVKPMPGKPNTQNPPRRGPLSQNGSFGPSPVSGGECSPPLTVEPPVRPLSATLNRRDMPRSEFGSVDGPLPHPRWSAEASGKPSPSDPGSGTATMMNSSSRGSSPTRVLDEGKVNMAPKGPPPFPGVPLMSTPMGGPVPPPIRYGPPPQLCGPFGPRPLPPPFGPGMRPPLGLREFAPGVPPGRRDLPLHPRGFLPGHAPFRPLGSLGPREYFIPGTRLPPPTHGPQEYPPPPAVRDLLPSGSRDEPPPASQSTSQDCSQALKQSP
Sequence of UniProt Q15437 (Q15437 whole entry, looked up): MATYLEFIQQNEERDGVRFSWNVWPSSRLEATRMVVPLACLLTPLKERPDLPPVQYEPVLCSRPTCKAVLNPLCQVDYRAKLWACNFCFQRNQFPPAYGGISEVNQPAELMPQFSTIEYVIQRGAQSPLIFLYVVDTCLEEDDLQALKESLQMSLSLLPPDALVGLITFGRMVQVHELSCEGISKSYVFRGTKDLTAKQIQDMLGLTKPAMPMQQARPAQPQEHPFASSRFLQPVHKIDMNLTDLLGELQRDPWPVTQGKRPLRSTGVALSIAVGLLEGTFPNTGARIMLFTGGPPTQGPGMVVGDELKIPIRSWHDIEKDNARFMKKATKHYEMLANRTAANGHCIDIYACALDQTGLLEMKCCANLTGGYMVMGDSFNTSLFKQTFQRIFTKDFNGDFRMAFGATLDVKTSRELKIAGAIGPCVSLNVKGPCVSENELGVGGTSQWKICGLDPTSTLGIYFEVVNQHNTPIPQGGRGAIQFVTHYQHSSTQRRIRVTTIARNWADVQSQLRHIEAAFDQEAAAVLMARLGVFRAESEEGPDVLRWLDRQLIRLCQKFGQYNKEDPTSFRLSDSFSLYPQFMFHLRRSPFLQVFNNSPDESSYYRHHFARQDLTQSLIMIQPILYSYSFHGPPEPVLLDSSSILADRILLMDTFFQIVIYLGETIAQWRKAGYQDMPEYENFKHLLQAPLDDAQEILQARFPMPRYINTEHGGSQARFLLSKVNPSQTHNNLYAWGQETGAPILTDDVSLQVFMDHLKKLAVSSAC

Target	log2 ratio of iodoacetamide-alkyne labeling
FHL1 C191 (UniProt Q13642)	-0.117 (inactive)
UniProt Q13242_C138	0.112 (inactive)
NUP107 C78 (UniProt P57740)	0.705 (inactive)
UniProt Q16512_C602	0.0536 (inactive)
SPTAN1 C1930 (UniProt Q13813)	0.167 (inactive)
MORC3 C619 (UniProt Q14149)	0.279 (inactive)
UniProt P84103_C6	0.422 (inactive)
TTLL12 C126 (UniProt Q14166)	-0.117 (inactive)
UniProt P62244_C72	0.177 (inactive)
TBL3 C696 (UniProt Q12788)	0.373 (inactive)
CNBP C171 (UniProt P62633)	-0.0616 (inactive)
MAP7D1 C361 (UniProt Q3KQU3)	1.65 (active)
UniProt Q12905_C37	0.0335 (inactive)
UniProt Q05655_C127	0.196 (inactive)
CTTN C112 (UniProt Q14247)	0.88 (inactive)
UniProt P78527_C3281	0.287 (inactive)
DIP2A C6 (UniProt Q14689)	1.75 (active)
UniProt Q5H9L4_C158	1.09 (active)
CNBP C6 (UniProt P62633)	0.0447 (inactive)
ADAR C649 (UniProt P55265)	0.375 (inactive)
SEC23B C767 (UniProt Q15437)	0.00601 (inactive)
GFPT1 C55 (UniProt Q06210)	0.387 (inactive)
MIA3 C1513 (UniProt Q5JRA6)	0.31 (inactive)
